Laboratory results: PubChem BioAssay (NCATS)
“And” between values parts separate entries of the source, which are not always exact repeats. Identical values can stand only once. Inconclusive results are not listed. A call without a number means that no potency is given here. Unmarked numbers belong to inactive results. The source made the active and inactive calls. The call rests on the fitted dose curve; in most records, active means well fitted curve in the direction sought with a large enough effect; inconclusive means small, poorly fitted or top-dose-only effect, or another doubt; inactive means no such curve, though single readings can be large; an effect the other way counts as inactive or inconclusive.

Key:
[1] = biological target: Cytochrome P450 3A7 (Homo sapiens) (UniProt P24462); experiment: Cytochrome P450 family 3 subfamily A member 7 (CYP3A7) small molecule antagonists: luciferase biochemical qHTS assay (AID 1963596); further: nearly all actives have a fitted effect of over 40% in size
In short: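 Luminescence from luciferin released by CYP3A7 from a proluciferin substrate, read 20 min after detection reagent. Compound and enzyme-substrate mix sat 10 min before NADPH regeneration solution; reaction ran 1 h at room temperature.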

[2] = Cellular viability qHTS for adrenocortical cancer (ACC) cell line SW-13 (AID 1963989); settings: SW-13 ACC cells viability, CellTiter-Glo, 48 h; activity (max response): active compounds read low; further: nearly all actives have a fitted effect of over 65% in size;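 on activity (max response): cells grown in serum-free medium with ITS supplement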
In short: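 SW-13 cells in ITS-supplemented serum-free DMEM were plated overnight, then exposed for 48 h at 37C to compound titrations (up to 46 uM final). Viability was read by CellTiter-Glo luminescence; four-parameter logistic fits gave IC50 and efficacy.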

[3] = Cellular viability qHTS for adrenocortical cancer (ACC) cell line NCI-H295R (AID 1963990); further: nearly all actives have a fitted effect of over 60% in size
In short: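 Luminescent ATP read-out (CellTiter-Glo, 20 min RT) after 48 h drug exposure of NCI-H295R cells; a titration up to 46 uM final. Data normalized to doxorubicin (100% inhibition) and DMSO (0%); 4-parameter fit gives IC50, max response.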
Potency means the concentration at half of the fitted maximal effect.

Sequence of Cytochrome P450 3A7 (Homo sapiens) (P24462 whole entry, looked up): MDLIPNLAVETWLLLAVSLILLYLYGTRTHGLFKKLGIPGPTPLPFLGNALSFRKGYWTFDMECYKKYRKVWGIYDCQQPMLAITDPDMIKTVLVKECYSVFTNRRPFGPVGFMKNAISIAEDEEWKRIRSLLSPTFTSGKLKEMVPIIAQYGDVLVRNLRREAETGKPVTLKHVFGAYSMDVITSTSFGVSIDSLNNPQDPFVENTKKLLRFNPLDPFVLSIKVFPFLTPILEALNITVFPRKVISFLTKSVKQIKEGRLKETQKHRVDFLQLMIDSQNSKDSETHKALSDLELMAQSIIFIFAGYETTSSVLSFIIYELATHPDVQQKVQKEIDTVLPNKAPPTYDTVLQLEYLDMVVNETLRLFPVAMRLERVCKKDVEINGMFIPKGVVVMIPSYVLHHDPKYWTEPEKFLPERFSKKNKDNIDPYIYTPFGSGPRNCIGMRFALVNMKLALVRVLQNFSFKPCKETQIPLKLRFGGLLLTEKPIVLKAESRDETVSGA

| SMILES | Potency [1] | activity (max response) [2] | Potency [3] | Potency [2] |
| --- | --- | --- | --- | --- |
| CC(C)(C)NCC(O)COc1ccc(NC(=O)NC2CCCCC2)cc1 (stereo not drawn) | inactive | 5.25% | inactive | – |
| Cc1ccc(NC(=O)Nc2cc(C(F)(F)F)ccc2F)cc1Nc1ccc2c(c1)NC(=O)/C2=C\c1ccc[nH]1 | inactive | – | 25.1 µM (active) | 22.4 µM (active) |
| CCOC(=O)c1ccc(O)cc1 | inactive | 9.4% | inactive | – |
| Cc1ccc(S(=O)(=O)NC(=O)NC2CCCC2)cc1 | inactive | 10.7% | inactive | – |
| O=C1c2cccc3c2[C@H](CCC3)CN1[C@@H]1CN2CCC1CC2 | inactive | -4.45% | inactive | – |
| COc1cc2nc(Cl)nc(N)c2cc1OC | inactive | 1.23% | inactive | – |
| CCOC(=O)c1cccc(N)c1 | 27.5 µM (active) | -1.69% | inactive | – |
| O=C(O)CCc1nc2ccccc2[nH]1 | inactive | 0.871% | inactive | – |
| CN(C)C(=O)CNC(=O)Cc1ccccc1 | inactive | -6.74% | inactive | – |
| CC(=O)OCC(=O)[C@@]1(OC(C)=O)[C@@H](C)C[C@H]2[C@@H]3C[C@H](F)C4=CC(=O)C=C[C@]4(C)[C@@]3(F)[C@@H](O)C[C@@]21C | inactive | 3.57% | inactive | – |
| COP(=O)(OC)OC(c1ccc(Cl)cc1)P(=O)(OC)OC (stereo not drawn) | inactive | -0.893% | inactive | – |
| NC(=O)c1ncn([C@@H]2O[C@H](CO)[C@@H](O)[C@H]2O)n1 | inactive | -0.314% and -2.41% | inactive | – |
| CC(=O)c1cc2ccccc2s1 | inactive | 15.3% | inactive | – |
| CC(=O)N[C@H]1[C@H]([C@H](O)[C@H](O)CO)OC(C(=O)O)=C[C@@H]1N=C(N)N | inactive | -7.79% | inactive | – |
| CC(C)C(=O)Nc1cccc(C(F)(F)F)c1 | inactive | 14.2% | inactive | – |
| COC(=O)c1cc(Cl)ccc1NS(=O)(=O)C(F)(F)F | inactive | -0.552% | inactive | – |
| CC(C)N=C(N)/N=C(\N)Nc1ccc(Cl)cc1 | inactive | – | inactive | – |
| Cl/C(=C\n1cncn1)c1ccc(Cl)cc1Cl | inactive | 2.66% | inactive | – |
| O=C(O)Cc1ccc2c(c1)C(=O)c1ccccc1CO2 | inactive | 11.3% | inactive | – |
| CCOC(=O)C(C#N)=C(c1ccccc1)c1ccccc1 | inactive | -5.89% | inactive | – |
| Cc1c(N(C)CS(=O)(=O)O)c(=O)n(-c2ccccc2)n1C | inactive | 3.83% | inactive | – |
| C[N+]12CCC(CC1)C(OC(=O)C(O)(c1ccccc1)c1ccccc1)C2 (stereo not drawn) | inactive | -2.73% | inactive | – |
| COc1ccccc1OCC1CNC(=O)O1 (stereo not drawn) | inactive | 12.9% | inactive | – |
